These results are taken from PubChem BioAssay (EPA / NIEHS).

Molecules are shown by their SMILES. Records with an inconclusive call do not appear. Calls of active or inactive are those of the source. Rule for the calls: active = hit-call score of the fitted dose curve at least 0.9, where 1 is the maximum; inconclusive = response in the unintended direction; inactive = score below 0.9.

This test deals with Retinoic acid receptor RXR-alpha (Homo sapiens) (UniProt P19793). Kind of test: ATG_RXRa_TRANS: Attagene TRANS-FACTORIAL HepG2 Assay for human Retinoid X Receptor alpha (RXRa) (AID 2283012). The procedure: ATG_TRANS is a cell-based, multiplexed-readout assay that uses HepG2, a human liver cell line, with measurements taken at 24 hours after chemical dosing in a 24-well plate.ATG_RXRa_TRANS is one of 30 assay component(s) measured or calculated from the ATG_TRANS assay. It is designed to make measurements of mRNA induction, a form of inducible reporter, as detected with fluorescence intensity signals by Reverse transcription polymerase chain reaction (RT-PCR) and Capillary electrophoresis technology.Data from the assay component ATG_RXRa_TRANS was analyzed into 1 assay endpoint. This assay endpoint, ATG_RXRa_TRANS, was analyzed in the positive analysis fitting direction relative to DMSO as the negative control and baseline of activity. Using a type of inducible reporter, measures of mRNA for gain-of-signal activity can be used to understand the reporter gene at the transcription factor-level as they relate to the gene RXRA. Furthermore, this assay endpoint can be referred to as a primary readout, because this assay has produced multiple assay endpoints where this one serves a reporter gene function. To generalize the intended target to other relatable targets, this assay endpoint is annotated to the nuclear receptor intended target family, where the subfamily is non-steroidal.
Retinoic acid receptor RXR-alpha (Homo sapiens), sequence (P19793 whole entry, looked up): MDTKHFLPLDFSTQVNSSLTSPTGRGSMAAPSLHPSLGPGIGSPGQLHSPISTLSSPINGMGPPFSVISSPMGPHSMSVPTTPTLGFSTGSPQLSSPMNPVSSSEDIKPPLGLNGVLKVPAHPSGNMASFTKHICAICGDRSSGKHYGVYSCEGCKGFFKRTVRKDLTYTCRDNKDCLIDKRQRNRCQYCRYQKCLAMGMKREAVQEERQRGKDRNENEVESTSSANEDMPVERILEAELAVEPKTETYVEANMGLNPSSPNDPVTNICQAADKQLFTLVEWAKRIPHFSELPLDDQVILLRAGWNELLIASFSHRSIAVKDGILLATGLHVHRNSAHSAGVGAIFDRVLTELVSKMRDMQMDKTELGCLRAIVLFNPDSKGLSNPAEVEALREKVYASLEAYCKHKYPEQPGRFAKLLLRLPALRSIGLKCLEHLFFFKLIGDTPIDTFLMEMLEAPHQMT
Human liver HepG2 cells are transiently transfected with multiple reporter transcription units (MRTUs) in 6-well plates using FuGene 6 reagent (Roche; 3 ml FuGene/1 mg DNA). The MRTU constructs are regulated by a cis-regulating element (promoter). […] A major difference between the CIS and TRANS system is that in CIS activities of endogenous TFs are measured, whereas the TRANS assay evaluates changes in activities of exogenous, chimeric NR-Gal4 proteins. […] At the end of 24 hour incubation, total RNA was isolated using TriZol reagent (Invitrogen). The isolated RNA is then reverse-transcribed using oligo(dT) primer and Mo-MLV reverse transcriptase (Invitrogen) with DNAse I (Ambion) treatment for 30 min. The one-tenth of the produced cDNA was amplified by PCR using Taq DNA polymerase (Invitrogen) and two reporter sequence-specific primers. The PCR products were fluorescently labeled by primer extension with 6-arboxyfluorescein (6-FAM) 5'-labeled reporter sequence-specific primer (2 min at 95 C, 20 s at 68 C and 10 min at 72 C) and these products were digested with 5U of HpaI (New England Biolabs) for 2h at 37 C. The fragments were purified using Qiaquick PCR columns (Qiagen), analyzed on an ABI 3130xL genetic analyzer (Applied Biosystems) with peak positions identified by using a set of X-rhodamine (ROX)-labeled MapMarker1000 molecular weight standards (BioVentures). The raw capillary electrophoresis data was processed using Attagraph software (Attagene).
Consider `OCc1ccco1`, for which the compound was called inactive.

Regarding `Oc1c(I)cc(I)cc1I`, the compound was classed as inactive.

For the compound `CC(=[OH+])/C=C(/C)[O-].CC(=[OH+])/C=C(/C)[O-].CC(=[OH+])/C=C(/C)[O-].[Al]`, the compound was called inactive. Then `O=CC=O`, with “inactive”; and `O=C(Cl)c1ccc(Cl)cc1`, with “inactive”; and `O=C1C(Cl)=C(Cl)C(=O)c2ccccc21`, with “inactive”. The value for `CCCCC(CC)CO[N+](=O)[O-]` (stereo not given) was “inactive”. The value for `O=[N+]([O-])c1ccc(O)c([N+](=O)[O-])c1` was “inactive”; that for `N#CN=C(N)N` was “inactive”; that for `CCc1ccccc1C` was “inactive”.

Take `CNC(=O)O/N=C/C(C)(C)S(C)=O` (stereo not given): the outcome was inactive. Consider `O=C/C=C/c1ccccc1`, for which the compound was classed as inactive. Then `CCCCCCCCSC(=O)Oc1cc(Cl)nnc1-c1ccccc1`, with “inactive”; and `CC(C)(C)CC(C)(C)c1ccc(O)cc1`, with “inactive”.

Consider `CCCCP(CCCC)CCCC`, for which the compound was classed as inactive. For `CC(C)(c1ccc(OCC2CO2)cc1)c1ccc(OCC2CO2)cc1` (stereo not given), the compound was called inactive. The value for `CCOC(=O)CP(=O)(OCC)OCC` was “inactive”; that for `N#CCCO` was “inactive”; that for `Cc1ccccc1N` was “inactive”. With `Nc1cccc2ccccc12`, the call was inactive. Then `NNC(=S)NN`, with “inactive”; and `Fc1ccc(C2(Cn3cncn3)OC2c2ccccc2Cl)cc1` (stereo not given), with “inactive”; and `CCOP(=S)(OCC)SCSP(=S)(OCC)OCC`, with “inactive”.

In the case of `COP(=S)(OC)Oc1ccc(Sc2ccc(OP(=S)(OC)OC)cc2)cc1`, the outcome was inactive.

As to `CCNc1nc(NC(C)(C)C)nc(SC)n1`, the compound was classed as inactive. `Clc1nc(Cl)nc(Cl)n1`: the call was inactive.

For the compound `C1CCC(NC2CCCCC2)CC1`, the outcome was inactive. The value for `C(=NC1CCCCC1)=NC1CCCCC1` was “inactive”; that for `CCOP(=S)(OCC)Oc1nc(Cl)c(Cl)cc1Cl` was “inactive”; that for `CCOP(=S)(OCC)SCCS(=O)(=O)CC` was “inactive”. As for `O=P(O)(O)CN(CP(=O)(O)O)CP(=O)(O)O`, the call was inactive. The value for `C[C@]12CC[C@H](O)CC1=CC[C@@H]1[C@@H]2CC[C@]2(C)C(=O)CC[C@@H]12` was “inactive”. Then `ClCc1cccnc1`, with “inactive”; and `C[C@]12CCC(=O)C[C@@H]1CC[C@@H]1[C@@H]2CC[C@]2(C)[C@@H](O)CC[C@@H]12`, with “inactive”; and `O=C(O)Cc1ccccc1`, with “inactive”. Then `CCOP(=S)(OCC)Oc1ccc(S(C)=O)cc1` (stereo not given), with “inactive”.

Turning to `C[C@@H]1C[C@@H]([C@H](O)CC2CC(=O)NC(=O)C2)C(=O)[C@@H](C)C1`, the result was inactive.

Consider `C=CC(=O)OCCCCCC(C)C`, for which the call was inactive. On to `COc1cc(-c2ccc(N)c(OC)c2)ccc1N`, for which the compound was called inactive. Then `c1ccc(N=NNc2ccccc2)cc1`, with “inactive”.
